The record followed here is the supplement of paper PMC6555819.

Assay in all cases: PBM binding z-score (relative to random genomic background probes); higher = stronger binding; sequences stand for … in GC…GCGATTGACAGCGTAGAATGAAGG
The test system of experiment [1] is FXR:RXRa (NR concentration 270 nM, RXRa partner concentration 90 nM). In a few lines: (§1)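 Binding z-scores were set against random background probes. The data came from custom Agilent 4×180K protein-binding microarrays carrying double-stranded probes with 34-nt variable regions, incubated 1 h with ligand-free nuclear receptor dimers. Partner-specific antibodies detected binding, and scanned fluorescence was regression-normalized.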

The test system of experiment [2] is LXRa:RXRa (NR concentration 270 nM, RXRa partner concentration 90 nM). In a few lines:
as §1

In experiment [3] the test system is LXRa homodimer (NR concentration 270 nM). An outline of the steps: as §1
In experiment [4] the test system is LXRb:RXRa (NR concentration 270 nM, RXRa partner concentration 90 nM). In a few lines: as §1
In experiment [5] the test system is LXRb homodimer (NR concentration 270 nM). An outline of the steps: as §1
The test system of experiment [6] is PPARa:RXRa (NR concentration 270 nM, RXRa partner concentration 90 nM). An outline of the steps: as §1
Experiment [7] has as its system PPARg:RXRa (NR concentration 180 nM, RXRa partner concentration 90 nM). An outline of the steps:
as §1

Experiment [8] has as its system PPARg:RXRa 270nM:90nM, anti-RXR (NR concentration 270 nM, RXRa partner concentration 90 nM). An outline of the steps: as §1
Experiment [9] concerns PPARg:RXRa 30nM:10nM, anti-RXR (NR concentration 30 nM, RXRa partner concentration 10 nM). In a few lines: as §1
In experiment [10] the test system is PPARg:RXRa 90nM:30nM, anti-RXR (NR concentration 90 nM, RXRa partner concentration 30 nM). An outline of the steps: as §1
Experiment [11] relates to PPARg:RXRa DBDmut IVT, anti-RXR (DBD mutation: RXRa K156A/R161A, NR concentration 270 nM, RXRa partner concentration 90 nM). In a few lines:
as §1

Experiment [12] has as its system PPARg:RXRa IVT, anti-PPARg (NR concentration 270 nM, RXRa partner concentration 90 nM). An outline of the steps: as §1
For experiment [13], the system named is PPARg DBDmut:RXRa IVT, anti-PPARg (DBD mutation: PPARg1 K132A/R137A, NR concentration 270 nM, RXRa partner concentration 90 nM). In a few lines:
as §1

The subject of experiment [14] is PPARg DBDmut IVT, anti-PPARg (DBD mutation: PPARg1 K132A/R137A, NR concentration 270 nM). An outline of the steps:
as §1

Experiment [15] deals with PPARg homodimer (NR concentration 180 nM). In a few lines:
as §1

In experiment [16] the test system is PXR:RXRa (NR concentration 270 nM, RXRa partner concentration 90 nM). An outline of the steps: as §1
The subject of experiment [17] is PXR homodimer (NR concentration 270 nM). In a few lines: as §1
Experiment [18] deals with RARa:RXR (NR concentration 270 nM, RXRa partner concentration 90 nM). In a few lines: as §1
In experiment [19] the test system is RARa homodimer (NR concentration 270 nM). In a few lines:
as §1

In experiment [20] the test system is RARb:RXRa (NR concentration 270 nM, RXRa partner concentration 90 nM). An outline of the steps:
as §1

Regarding CCAACTAGGTCAAGGACAGTGAATCTCCGCACGC, the PBM binding z-score in [1] came out at 3.25; in [2] it was 2.12; in experiment [3], 0.634; in experiment [4], 1.47; in experiment [5], 0.422; in experiment [6], 3.96. For the same sequence, the PBM binding z-score is 6.59 in experiment [7]; 5.37 in experiment [8]; 3.19 in [9]; 4.79 in experiment [10]; 7.53 in experiment [11]; 7.55 in experiment [12]. In addition, the PBM binding z-score is 1.93 in experiment [13]; 1.81 in [14]; 2.38 in experiment [15]; 1.23 in experiment [16]; 0.209 in experiment [17]; 2.01 in experiment [18]. The PBM binding z-score in [19] amounted to 1.21; in [20], 3.98.

On to TCTTGCAGATCAAGCAGGTTAAGAAAGCCTGAGT, for which the PBM binding z-score was -0.529 in experiment [1]; 0.00259 in experiment [2]; -0.304 in experiment [3]; 0.157 in experiment [4]; -0.667 in experiment [5]; 0.293 in experiment [6]. Besides, the PBM binding z-score in experiment [7] was -0.508; in [8], 0.302; in experiment [9], 1.76; in experiment [10], 1.14; in experiment [11], 0.549; in [12] it was -0.312. Moreover, the PBM binding z-score in experiment [13] was -0.516; in experiment [14], -0.801; in [15] it was -0.945; in [16] it was 0.199; in experiment [17], -0.285; in experiment [18], 0.324. Further, the PBM binding z-score was -1.11 in experiment [19] and -0.136 in experiment [20].

In the case of TCGAGTAGGTTTCCAATGGGGCATTCAGCTTTCT, the PBM binding z-score in experiment [1] was 0.0114; in experiment [2], -0.0745; in [3] it was -0.502; in [4], 0.0167; in experiment [5] it was -0.0602; in experiment [6], -0.255. Besides, the PBM binding z-score in experiment [7] was -0.735; in experiment [8], 0.178; in [9], 0.836; in experiment [10], 0.304; in experiment [11], 1.53; in experiment [12], 0.378. For the same sequence, the PBM binding z-score was -1.11 in experiment [13]; -0.734 in [14]; -1.12 in experiment [15]; -0.503 in experiment [16]; -1.03 in experiment [17]; -0.636 in experiment [18]. The PBM binding z-score in experiment [19] was -1.26; in experiment [20], -0.326.

With CCAAGTTGGTCAAGGTCACACACGCTATAGGTAC, the PBM binding z-score came to 4.98 in [1]; 4.1 in experiment [2]; 1.98 in [3]; 3.73 in experiment [4]; 0.363 in experiment [5]; 4.23 in experiment [6]. In addition, the PBM binding z-score turned out to be 3.48 in [7]; 4.02 in experiment [8]; 1.45 in [9]; 3.14 in [10]; 2.97 in [11]; 3.8 in experiment [12]. For the same sequence, the PBM binding z-score in [13] is 0.633; in experiment [14] it was 0.94; in [15] it was 3.54; in [16] it was 4.6; in [17], 4.77; in experiment [18], 4.56. The PBM binding z-score is 1.99 in experiment [19] and 4.27 in [20].

As for TAGCCTAGGTCATGCGGGCCAGTACAGTGTCGGC, the PBM binding z-score in [1] was 4.21; in [2], 2.99; in experiment [3], 0.179; in [4] it was 1.48; in experiment [5], -0.174; in experiment [6], 3.65. In addition, the PBM binding z-score in experiment [7] is 2.42; in [8] it was 2.56; in experiment [9], 0.126; in [10], 1.61; in [11] it was 1.55; in experiment [12] it was 2.81. Moreover, the PBM binding z-score was 0.187 in [13]; -0.334 in experiment [14]; 1.24 in [15]; 1.55 in experiment [16]; -0.513 in experiment [17]; 2.47 in experiment [18]. Further, the PBM binding z-score is -0.899 in experiment [19] and 3.61 in experiment [20].

In the case of TGAATGAAGTTATAAGATCAGGGAACGTTGCAAA, the PBM binding z-score in experiment [1] is -0.521; in experiment [2], -0.697; in experiment [3], -0.369; in [4], -0.457; in [5], -0.454; in [6] it was -0.296. Further, the PBM binding z-score was 0.116 in experiment [7]; -0.239 in [8]; 0.157 in experiment [9]; -0.0808 in experiment [10]; -1.2 in experiment [11]; -0.333 in [12]. Besides, the PBM binding z-score in experiment [13] is 0.559; in [14], 0.214; in experiment [15], -0.63; in [16], -0.502; in [17], -0.359; in experiment [18], -0.42. The PBM binding z-score is 0.115 in experiment [19] and -1.82 in experiment [20].

Consider TCATATAGGTAAACAGGTGTAAGTCCGTAAGTTA, for which the PBM binding z-score is 0.827 in experiment [1]; 0.785 in experiment [2]; -0.0064 in [3]; 0.69 in [4]; -0.189 in [5]; 1.41 in [6]. Moreover, the PBM binding z-score in experiment [7] is 1.35; in experiment [8], 2.56; in experiment [9], 3.79; in experiment [10], 3.09; in experiment [11], 3.98; in [12], 2.97. Also, the PBM binding z-score in experiment [13] came out at 1.63; in experiment [14] it was 0.913; in experiment [15], 1.12; in experiment [16], 0.63; in [17], 0.672; in [18] it was 0.946. Moreover, the PBM binding z-score was 1.32 in experiment [19] and 0.512 in experiment [20].
